According to PubChem BioAssay AID1851 (National Center for Advancing Translational Sciences (NCATS), 2009):
Out of some 16,000 compounds screened, about 5,100 (32%) were called active. About 25% were inconclusive and are not listed. The call rests on the fitted dose curve; in most records, active means well fitted curve in the direction sought with a large enough effect; inconclusive means small, poorly fitted or top-dose-only effect, or effect the other way; inactive means no such curve, though single readings can be large or run the other way. This is one part of the list.

The compounds below were run against Cytochrome P450 3A4 (Homo sapiens) (UniProt P08684) (assay: Cytochrome panel assay with activity outcomes). Settings: recombinant CYP, pro-luciferin dealkylation, luminescence, p450-cyp3a4; series mostly up to 57.1 µM.
Cytochrome P450 3A4 (Homo sapiens), sequence (P08684 whole entry, looked up): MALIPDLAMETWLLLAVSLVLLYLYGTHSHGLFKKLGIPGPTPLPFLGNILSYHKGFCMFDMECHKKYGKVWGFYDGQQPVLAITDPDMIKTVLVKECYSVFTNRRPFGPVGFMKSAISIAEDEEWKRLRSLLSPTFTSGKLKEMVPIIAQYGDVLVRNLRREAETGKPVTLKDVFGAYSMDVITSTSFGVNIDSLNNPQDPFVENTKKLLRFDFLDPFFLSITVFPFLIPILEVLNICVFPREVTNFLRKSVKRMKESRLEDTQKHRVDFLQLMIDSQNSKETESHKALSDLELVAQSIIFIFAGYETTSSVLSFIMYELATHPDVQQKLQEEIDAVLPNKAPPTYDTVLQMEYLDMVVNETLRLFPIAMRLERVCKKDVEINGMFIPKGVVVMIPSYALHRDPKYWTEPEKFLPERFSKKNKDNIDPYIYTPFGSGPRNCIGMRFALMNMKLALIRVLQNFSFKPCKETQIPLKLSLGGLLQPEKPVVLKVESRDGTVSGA
On the % scale 0 is the no-effect control and ±100 the full control effect.

AC50, active:
O=C(Nc1ccnc(-c2cccnc2)n1)c1cccc(Cl)c1Cl 4.47 µM
COC(=O)[C@@]1(Cc2ccc(F)cc2)[C@H]2c3cc(C(=O)N4CCCC4)n(Cc4ccccn4)c3C[C@H]2CN1C(=O)c1ccccc1 1 µM
COc1ccc(COC(=O)N/N=C2/C[C@@H](O)[C@@H](O)[C@@H]3[C@@H]4C(=O)N(c5cccc(Oc6ccccc6)c5)C(=O)[C@H]4CC[C@H]23)cc1 3.16 µM
Cc1ccc(CNC(=O)[C@H]2C[C@@H]2[C@H](NP(=O)(c2ccccc2)c2ccccc2)c2ccccc2)c(F)c1F 0.316 µM
COc1cccc(-c2ccc3ncnc(N4CCN(C)CC4)c3c2)c1 15.8 µM
CCN(CC)S(=O)(=O)c1ccc(OC)c(NC(=O)c2cc([N+](=O)[O-])ccc2Cl)c1 12.6 µM
N#C/C(=C\c1ccc(O)c(O)c1)C(=O)NCCCc1ccccc1 2.51 µM
CCC/C=C(\CCC)C(NC(=O)c1ccc(C(F)(F)F)cc1)c1ccccc1 (centres undefined) 15.8 µM
COc1ccc(S(=O)(=O)N2CCC(NC(=O)Nc3ccc(C)cc3)CC2)cc1 8.91 µM
COc1ccccc1CNC(=O)CSc1nc2nc(C)cc(C)n2n1 14.1 µM
CC(=O)NCCc1c(Cc2ccccc2)[nH]c2ccccc12 7.94 µM
CC(C)c1ccc(C(=O)CC2(O)C(=O)N(CN3CCOCC3)c3ccccc32)cc1 (centres undefined) 8.91 µM
COc1ccc(Cc2nnc(NC(=O)c3cccc([N+](=O)[O-])c3C)s2)cc1 10 µM
CCCn1nnc(NC(=O)c2ccc(-c3cccc(Cl)c3)o2)n1 28.2 µM
C[C@@H](C(=O)Nc1ccc2ccccc2c1)[C@@H]1C[C@@]1(C)[C@@H](NC(=O)c1ccncc1Cl)c1ccccc1 10 µM
Cc1ccc(OCCOCCn2ccnc2)c(Br)c1 0.562 µM
COc1ccccc1-c1ccc2ncnc(NCc3ccccc3)c2c1 12.6 µM
Cn1cc(-c2nc3cnc(N4CCNCC4)nc3n(Cc3ccc(F)cc3)c2=O)c2ccccc21 12.6 µM
COCCn1c(=O)c(-c2ccccc2)nc2cnc(Nc3ccccc3)nc21 12.6 µM
COc1cccc([C@H]2Oc3ccc(OC)cc3/C(=N\OC[C@@H](O)[C@@H]3O[C@@H]4OC(C)(C)O[C@@H]4[C@H]3O)[C@@H]2O)c1 3.98 µM
Cc1cccc(NC(=O)CSc2nc3nc(C)cc(C)c3c(=O)[nH]2)c1 3.55 µM
COc1cc2c(cc1OC)C(C(=O)Nc1ccc3c(c1)OCCO3)C(c1cccnc1)N(C)C2=O (centres undefined) 28.2 µM
CCNc1ncc2nc(CCc3ccccc3)c(=O)n(-c3ccccc3)c2n1 5.01 µM
N#Cc1c(NC(=O)CCN2C(=O)c3ccccc3C2=O)oc(-c2ccccc2)c1-c1ccccc1 3.98 µM
COc1ccc(CNc2nc(-c3ccc4c(c3)OCO4)nc3ccccc23)c(OC)c1 1.26 µM
COc1ccc(-c2nn3cnnc3s2)cc1OC 14.1 µM
COc1ccccc1COC(=O)Nc1c(C)nn(C)c1Cl 15.8 µM
O=C(Nc1cc(-c2nc3ccccc3s2)ccc1Cl)c1ccc2c(c1)OCO2 2.24 µM
N#Cc1c(-n2ccnc2)cccc1-n1ccnc1 2 µM
CCC/C=C(\CCC)C(NC(=O)c1cccs1)c1ccc(C(F)(F)F)cc1 (centres undefined) 2.51 µM
COc1ccccc1-c1cncnc1NCc1ccccc1 0.251 µM
O=C1c2ccccc2N[C@H](c2cc(Cl)cc(Cl)c2O)N1CCc1ccccn1 0.794 µM
COc1cc(NC(=S)Nc2ccc(S(=O)(=O)N3CCOCC3)cc2)cc(OC)c1OC 15.8 µM
COc1cccc(Cn2c(=O)c(-c3cccs3)nc3cnc(N4CCN(C)CC4)nc32)c1 12.6 µM
Cc1noc(C)c1-c1nccc(Nc2ccc(F)cc2)n1 12.6 µM
COC(=O)[C@@]1(Cc2ccc(F)cc2)[C@H]2c3cc(C(=O)N4CCCC4)n(CCN4CNCC4=O)c3C[C@H]2CN1C(=O)c1ccccc1 2 µM
CCc1nc(SCC(=O)NCCc2ccccc2)c2oc3ccccc3c2n1 3.55 µM
CCCCCCCNS(=O)(=O)c1cccc2c(Cl)cccc12 7.94 µM
Cc1cccc(CNc2ncncc2-c2ccccc2C)c1 0.398 µM
FC(F)(F)c1ccccc1-c1nc(NCc2cccnc2)c2ccccc2n1 2 µM
COC(=O)c1cccc(NC(=O)/C=C/c2cccc([N+](=O)[O-])c2)c1 10 µM
NCCn1c(=O)c(CCc2ccccc2)nc2cncnc21 15.8 µM
CN(C)c1ccc(NC(=O)CSc2nc(N)c(C(=O)Nc3ccc(N(C)C)cc3)s2)cc1 4.47 µM
N#Cc1ccc(CN2CCCC3(CCN(S(=O)(=O)c4ccccc4)CC3)C2)cc1 3.16 µM
COc1cccc(C(=O)/C=C/c2ccc(SC)cc2)c1 3.98 µM
COCCNc1nc(-c2ccc(N(C)C)cc2)nc2ccccc12 12.6 µM
Nc1cc(=O)nc(SCC(=O)Nc2cccc3ccccc23)n1CCc1ccccc1 0.126 µM
CCOC(=O)c1cc2sc(C)cc2n1CCCN1C(=O)c2ccccc2C1=O 3.16 µM
CCc1ccccc1NC(=O)c1ccc(F)c(S(=O)(=O)N2CCC(C(N)=O)CC2)c1 15.8 µM
Cc1nc(NC(=O)c2ccccc2)sc1-c1csc(Nc2ccc(Cl)cc2Cl)n1 11.2 µM

AC50, inactive:
COc1ccc(C(=O)NCC(c2ccc(F)cc2)N2CCOCC2)cc1S(=O)(=O)N1CCCC1 (centres undefined)
COC(=O)N1CCC[C@@]2(CCN(C(=O)Nc3ccccc3)C2)C1
Cn1c(=O)c2[nH]c(C3CCCC3)nc2n(C)c1=O
Cc1cc(=O)oc2cc(O)ccc12
N[C@]1(C(=O)O)CCc2cc(P(=O)(O)O)ccc21
COc1cccc(-c2cncnc2NC2CCNCC2)c1
COc1ccccc1CN1CCC2(CC1)CCN(C(C)=O)CC2
O=[N+]([O-])c1cc(/C=N/N2CCN(C3c4ccccc4-c4ccccc43)CC2)ccc1Cl
COc1cccc(C(c2c(C)[nH]n(-c3ccccc3)c2=O)c2c(C)[nH]n(-c3ccccc3)c2=O)c1O
CN(C)c1ncc2nc(-c3cccc(C#N)c3)c(=O)n(CCC#N)c2n1
Cc1cccc(C(=O)NNC(=O)C(=O)NC(C)(C)C)c1
CCc1cccc(N(C)C(N)=Nc2cccc3ccccc23)c1
N=c1nc(N2CCCCC2)cc(N)n1O
N[C@@H](Cc1ccc(O)c(O)c1)C(=O)O
CC(C)NC[C@@H](O)COc1ccc(CCOCC2CC2)cc1
CCc1nnc(NC(=O)CSc2ncnc3c2cnn3-c2ccc(OC)cc2)s1
Cc1cnc(CNc2cc(-c3ccccc3CN(C)C)ncn2)cn1
CCC1C(=O)N=C(SCC(=O)Nc2ccc(C(=O)OC)cc2)NC1=O (centres undefined)
O=C(COC(=O)COc1ccccc1)Nc1ccc(OC(F)(F)F)cc1
CN1CCN(c2ncc3ncc(=O)n(CCC#N)c3n2)CC1
Cc1cc(=O)[nH]c(-n2[nH]c(C)cc2=O)n1
C[C@@H]1[C@H]2CC[C@@H]3[C@@H]4CC=C5C[C@@H](N(C)C)CC[C@]5(C)[C@@H]4CC[C@@]32CN1C
Cc1cc(C)c2c(-n3cccc3)n[nH]c2n1
CC1(C)Cc2c(ccc3ccccc23)C(=O)N1
CNC(=O)/C(C#N)=c1\s/c(=C/C(=O)OC)c(=O)n1-c1ccccc1
Cc1ccc(OCC(=O)NNC(=O)CCC(=O)Nc2ccc(C)cc2C)cc1
Cc1c(NC(=O)Cn2ccc([N+](=O)[O-])n2)c(=O)n(-c2ccccc2)n1C
C[N+]1(CC(=O)OCCCc2ccccc2)CCOCC1
CCCCCCCCCCCCC/C=C\[C@@H](O)[C@H](CO)NC(C)=O
Brc1ccc(/C=C/C=N/Nc2nc3ccccc3s2)cc1
Cc1ccc(S(=O)(=O)N[C@H](C(=O)N2CCC(C(=O)NCC(=O)O)CC2)C(C)C)cc1
O=c1c(-c2ccccc2)nc2cncnc2n1Cc1ccccc1Cl
CCS(=O)(=O)N1CCC(C(=O)NCc2ccco2)CC1

activity, negative = inhibition, inactive:
O=C(O)C[C@H](S)C(=O)O -4.75% [at 11.4 µM]
Oc1ccc(OCc2ccccc2)cc1 -12.5% [at 25.6 µM]
Cn1c(SCC(=O)N/N=C/C=C\c2ccco2)nc2ccccc21 9.61% [at 2.29 µM]
O=C(COc1ccccc1-c1ccccc1)N/N=C/c1cccc2ccccc12 1.08% [at 2.29 µM]
Nc1ccc(S(=O)(=O)Nc2cnc3ccccc3n2)cc1 -8.37% [at 11.4 µM]
CC1=CC(C)(C)N(C)C(=O)N1c1ccc(Cl)cc1 -0.338% [at 2.29 µM]
O=C(O)[C@@H](O)Cc1ccccn1 15.2% [at 11.4 µM]
CCNC(=O)C/C(C)=N/NC(=O)C12CC3CC(CC(C3)C1)C2 18.8% [at 2.29 µM]
CC(=O)NNC(=O)CCC(=O)Nc1ccccc1 6.14% [at 2.29 µM]
Cc1cccc(-c2n[nH]c([N+](=O)[O-])n2)c1 -5.58% [at 2.29 µM]
CCc1ccc2[nH]c(O)c(N=Nc3nc(-c4ccccc4)cs3)c2c1 -16.3% [at 2.29 µM]
